Experimental data taken from the supplement of paper PMC4466140.

Biological target: AgAbp1
Experiment: SPOT peptide array binding signal intensity (averaged, normalized) (arbitrary units (background-subtracted, floor 0; scale differs between SH3 domains)); higher = stronger binding of the SH3 domain to the peptide
How it was run: (§1)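 Four yeast species supplied the SH3 domains, which were expressed as GST fusions in E. coli BL21(DE3) and purified on glutathione Sepharose. Incubation with cellulose membranes carrying synthetic 15-mer peptides, cysteines exchanged for serines, ran overnight at 4°C at 10 μg/ml in TBS-based blocking buffer. Binding signal is reported as normalized, background-subtracted spot intensity averaged over replicates, in arbitrary units not shared between domains.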

Binder | SPOT peptide array binding signal intensity
RVTRKRPREPKSTND | 86

Biological target: AgBbc1
Experiment: as above
How it was run: as §1

Binder | SPOT peptide array binding signal intensity
RVTRKRPREPKSTND | 146

Biological target: AgBem1-D1
Experiment: as above
How it was run: as §1

Binder | SPOT peptide array binding signal intensity
RVTRKRPREPKSTND | 322

Biological target: AgBzz1-D1
Experiment: as above
How it was run: as §1

Binder | SPOT peptide array binding signal intensity
RVTRKRPREPKSTND | 18

Biological target: AgBzz1-D2
Experiment: as above
How it was run: as §1

Binder | SPOT peptide array binding signal intensity
RVTRKRPREPKSTND | 31

Biological target: AgCyk3
Experiment: as above
How it was run: as §1

Binder | SPOT peptide array binding signal intensity
RVTRKRPREPKSTND | 3

Biological target: AgFus1
Experiment: as above
How it was run: as §1

Binder | SPOT peptide array binding signal intensity
RVTRKRPREPKSTND | 300

Biological target: AgHof1
Experiment: as above
How it was run: as §1

Binder | SPOT peptide array binding signal intensity
RVTRKRPREPKSTND | 64.5

Biological target: AgHse1
Experiment: as above
How it was run: as §1

Binder | SPOT peptide array binding signal intensity
RVTRKRPREPKSTND | 606

Biological target: AgLsb1
Experiment: as above
How it was run: as §1

Binder | SPOT peptide array binding signal intensity
RVTRKRPREPKSTND | 3

Biological target: AgLsb4
Experiment: as above
How it was run: as §1

Binder | SPOT peptide array binding signal intensity
RVTRKRPREPKSTND | 72

Biological target: AgMyo5
Experiment: as above
How it was run: as §1

Binder | SPOT peptide array binding signal intensity
RVTRKRPREPKSTND | 2.5

Biological target: AgNbp2
Experiment: as above
How it was run: as §1

Binder | SPOT peptide array binding signal intensity
RVTRKRPREPKSTND | 123

Biological target: AgRvs167
Experiment: as above
How it was run: as §1

Binder | SPOT peptide array binding signal intensity
RVTRKRPREPKSTND | 0.667

Biological target: AgSho1
Experiment: as above
How it was run: as §1

Binder | SPOT peptide array binding signal intensity
RVTRKRPREPKSTND | 31

Biological target: AgSla1-D1-D2
Experiment: as above
How it was run: as §1

Binder | SPOT peptide array binding signal intensity
RVTRKRPREPKSTND | 178

Biological target: AgSla1-D3
Experiment: as above
How it was run: as §1

Binder | SPOT peptide array binding signal intensity
RVTRKRPREPKSTND | 7.25

Biological target: CaAbp1-D1
Experiment: as above
How it was run: as §1

Binder | SPOT peptide array binding signal intensity
RVTRKRPREPKSTND | 887

Biological target: CaAbp1-D2
Experiment: as above
How it was run: as §1

Binder | SPOT peptide array binding signal intensity
RVTRKRPREPKSTND | 550

Biological target: CaBbc1
Experiment: as above
How it was run: as §1

Binder | SPOT peptide array binding signal intensity
RVTRKRPREPKSTND | 346

Biological target: CaBem1-D1
Experiment: as above
How it was run: as §1

Binder | SPOT peptide array binding signal intensity
RVTRKRPREPKSTND | 40.5

Biological target: CaBzz1-D1
Experiment: as above
How it was run: as §1

Binder | SPOT peptide array binding signal intensity
RVTRKRPREPKSTND | 134

Biological target: CaBzz1-D2
Experiment: as above
How it was run: as §1

Binder | SPOT peptide array binding signal intensity
RVTRKRPREPKSTND | 174

Biological target: CaCyk3
Experiment: as above
How it was run: as §1

Binder | SPOT peptide array binding signal intensity
RVTRKRPREPKSTND | 169

Biological target: CaFus1
Experiment: as above
How it was run: as §1

Binder | SPOT peptide array binding signal intensity
RVTRKRPREPKSTND | 734

Biological target: CaHof1
Experiment: as above
How it was run: as §1

Binder | SPOT peptide array binding signal intensity
RVTRKRPREPKSTND | 1

Biological target: CaHse1
Experiment: as above
How it was run: as §1

Binder | SPOT peptide array binding signal intensity
RVTRKRPREPKSTND | 35.2

Biological target: CaLsb1
Experiment: as above
How it was run: as §1

Binder | SPOT peptide array binding signal intensity
RVTRKRPREPKSTND | 1.5

Biological target: CaLsb4
Experiment: as above
How it was run: as §1

Binder | SPOT peptide array binding signal intensity
RVTRKRPREPKSTND | 193

Biological target: CaMyo5
Experiment: as above
How it was run: as §1

Binder | SPOT peptide array binding signal intensity
RVTRKRPREPKSTND | 2

Biological target: CaNbp2
Experiment: as above
How it was run: as §1

Binder | SPOT peptide array binding signal intensity
RVTRKRPREPKSTND | 266

Biological target: CaRvs167
Experiment: as above
How it was run: as §1

Binder | SPOT peptide array binding signal intensity
RVTRKRPREPKSTND | 4

Biological target: CaRvs167-3
Experiment: as above
How it was run: as §1

Binder | SPOT peptide array binding signal intensity
RVTRKRPREPKSTND | 79.2

Biological target: CaSho1
Experiment: as above
How it was run: as §1

Binder | SPOT peptide array binding signal intensity
RVTRKRPREPKSTND | 327

Biological target: CaSla1-D1-D2
Experiment: as above
How it was run: as §1

Binder | SPOT peptide array binding signal intensity
RVTRKRPREPKSTND | 146

Biological target: CaSla1-D3
Experiment: as above
How it was run: as §1

Binder | SPOT peptide array binding signal intensity
RVTRKRPREPKSTND | ≤ 0

Biological target: ScAbp1
Experiment: as above
How it was run: as §1

Binder | SPOT peptide array binding signal intensity
RVTRKRPREPKSTND | 50

Biological target: ScBbc1
Experiment: as above
How it was run: as §1

Binder | SPOT peptide array binding signal intensity
RVTRKRPREPKSTND | 88

Biological target: ScBem1-D1
Experiment: as above
How it was run: as §1

Binder | SPOT peptide array binding signal intensity
RVTRKRPREPKSTND | 76

Biological target: ScBzz1-D1
Experiment: as above
How it was run: as §1

Binder | SPOT peptide array binding signal intensity
RVTRKRPREPKSTND | 12

Biological target: ScBzz1-D2
Experiment: as above
How it was run: as §1

Binder | SPOT peptide array binding signal intensity
RVTRKRPREPKSTND | 10

Biological target: ScCyk3
Experiment: as above
How it was run: as §1

Binder | SPOT peptide array binding signal intensity
RVTRKRPREPKSTND | 204

Biological target: ScFus1
Experiment: as above
How it was run: as §1

Binder | SPOT peptide array binding signal intensity
RVTRKRPREPKSTND | 312

Biological target: ScHof1
Experiment: as above
How it was run: as §1

Binder | SPOT peptide array binding signal intensity
RVTRKRPREPKSTND | 2.5

Biological target: ScHse1
Experiment: as above
How it was run: as §1

Binder | SPOT peptide array binding signal intensity
RVTRKRPREPKSTND | 1040

Biological target: ScLsb1
Experiment: as above
How it was run: as §1

Binder | SPOT peptide array binding signal intensity
RVTRKRPREPKSTND | 5.25

Biological target: ScLsb2
Experiment: as above
How it was run: as §1

Binder | SPOT peptide array binding signal intensity
RVTRKRPREPKSTND | 11

Biological target: ScLsb3
Experiment: as above
How it was run: as §1

Binder | SPOT peptide array binding signal intensity
RVTRKRPREPKSTND | 244

Biological target: ScLsb4
Experiment: as above
How it was run: as §1

Binder | SPOT peptide array binding signal intensity
RVTRKRPREPKSTND | 17

Biological target: ScMyo3
Experiment: as above
How it was run: as §1

Binder | SPOT peptide array binding signal intensity
RVTRKRPREPKSTND | 7

Biological target: ScMyo5
Experiment: as above
How it was run: as §1

Binder | SPOT peptide array binding signal intensity
RVTRKRPREPKSTND | 4.75

Biological target: ScNbp2
Experiment: as above
How it was run: as §1

Binder | SPOT peptide array binding signal intensity
RVTRKRPREPKSTND | 378

Biological target: ScPex13
Experiment: as above
How it was run: as §1

Binder | SPOT peptide array binding signal intensity
RVTRKRPREPKSTND | 1.25

Biological target: ScRvs167
Experiment: as above
How it was run: as §1

Binder | SPOT peptide array binding signal intensity
RVTRKRPREPKSTND | 20.3

Biological target: ScSho1
Experiment: as above
How it was run: as §1

Binder | SPOT peptide array binding signal intensity
RVTRKRPREPKSTND | 862

Biological target: ScSla1-D1-D2
Experiment: as above
How it was run: as §1

Binder | SPOT peptide array binding signal intensity
RVTRKRPREPKSTND | 779

Biological target: ScSla1-D3
Experiment: as above
How it was run: as §1

Binder | SPOT peptide array binding signal intensity
RVTRKRPREPKSTND | 15.2

Biological target: SpAbp1-D1
Experiment: as above
How it was run: as §1

Binder | SPOT peptide array binding signal intensity
RVTRKRPREPKSTND | 345

Biological target: SpBbc1
Experiment: as above
How it was run: as §1

Binder | SPOT peptide array binding signal intensity
RVTRKRPREPKSTND | 2.5

Biological target: SpBzz1-D1
Experiment: as above
How it was run: as §1

Binder | SPOT peptide array binding signal intensity
RVTRKRPREPKSTND | 184

Biological target: SpBzz1-D2
Experiment: as above
How it was run: as §1

Binder | SPOT peptide array binding signal intensity
RVTRKRPREPKSTND | ≤ 0

Biological target: SpCyk3
Experiment: as above
How it was run: as §1

Binder | SPOT peptide array binding signal intensity
RVTRKRPREPKSTND | 4.5

Biological target: SpHof1
Experiment: as above
How it was run: as §1

Binder | SPOT peptide array binding signal intensity
RVTRKRPREPKSTND | 222

Biological target: SpHof1-2
Experiment: as above
How it was run: as §1

Binder | SPOT peptide array binding signal intensity
RVTRKRPREPKSTND | 5.5

Biological target: SpHof1-3
Experiment: as above
How it was run: as §1

Binder | SPOT peptide array binding signal intensity
RVTRKRPREPKSTND | 316

Biological target: SpHse1
Experiment: as above
How it was run: as §1

Binder | SPOT peptide array binding signal intensity
RVTRKRPREPKSTND | 298

Biological target: SpLsb1
Experiment: as above
How it was run: as §1

Binder | SPOT peptide array binding signal intensity
RVTRKRPREPKSTND | 11.5

Biological target: SpLsb4
Experiment: as above
How it was run: as §1

Binder | SPOT peptide array binding signal intensity
RVTRKRPREPKSTND | 292

Biological target: SpMyo1
Experiment: as above
How it was run: as §1

Binder | SPOT peptide array binding signal intensity
RVTRKRPREPKSTND | 3

Biological target: SpNbp2
Experiment: as above
How it was run: as §1

Binder | SPOT peptide array binding signal intensity
RVTRKRPREPKSTND | 1040

Biological target: SpPex13
Experiment: as above
How it was run: as §1

Binder | SPOT peptide array binding signal intensity
RVTRKRPREPKSTND | 13

Biological target: SpRvs167
Experiment: as above
How it was run: as §1

Binder | SPOT peptide array binding signal intensity
RVTRKRPREPKSTND | 7.33

Biological target: SpSla1-D1-D2
Experiment: as above
How it was run: as §1

Binder | SPOT peptide array binding signal intensity
RVTRKRPREPKSTND | 1

Biological target: SpSla1-D3
Experiment: as above
How it was run: as §1

Binder | SPOT peptide array binding signal intensity
RVTRKRPREPKSTND | 5
